# From PubChem BioAssay
# Compounds with a hit are over-represented: about 6.2% of the library has one in this group of screens.
# KB-V1 MDR tox – kills drug-selected multidrug resistant KB-V1 cells; KB-V1 MDR cells viability, CellTiter-Glo, 72 h; Potency, µM (titrated, usually from 46.1 µM), actives largely listed as cytotoxic; 3.4% of 400,000 active; also: % is scaled to controls: 0 for no effect and ±100 for the full control effect; nearly all actives have a fitted effect of over 60% in size
#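 Potencies derive from concentration-effect curves fitted to normalized luminescence (CellTiter-Glo) of KB-V1 cells treated for 72 h at 37 degrees C in phenol-red-free DMEM containing 10% FBS.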
# HT1080 IDH1KD tx – HT-1080 IDH1 knockdown cell toxicity (counter line); HT-1080 IDH1 knockdown viability, ATP luminescence, 48 h; Potency, µM (top dose mostly 46.1 µM), inactives show at the highest dose activity, negative = toxicity, hits mostly cytotoxic; 2% of 360,000 active; AID 686971;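 also: 0% = DMSO wells and -100% = cell-free medium wells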
#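 CellTiter-Glo luminescence after 48 h compound exposure at 37 degrees C of IDH1-knockdown HT-1080 cells in 5% FBS RPMI. %Activity scaled between DMSO wells and cell-free media wells, with curves fitted and assigned curve classes.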
# KB-3-1 tox – kills parental KB-3-1 adenocarcinoma cells; KB-3-1 viability, CellTiter-Glo ATP luminescence, 72 h; Potency, µM (titrated, usually from 46.1 µM), hits mostly cytotoxic; 1.4% of 400,000 active; also: % is scaled to controls: 0 for no effect and ±100 for the full control effect; nearly all actives have a fitted effect of over 60% in size
#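 Parental KB-3-1 adenocarcinoma cells in phenol-red-free DMEM with 10% FBS were pin-treated with compounds at several concentrations, incubated 72 h at 37 °C, and viability read by CellTiter-Glo luminescence; concentration-effect curves were fitted after normalization.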
# ATXN viability – reduces viability in counter-screen for ATXN expression inhibitors; S2 cells (HEK-293 line with an ATXN2-luciferase reporter) viability, CellTiter-Fluor protease fluorescence, 24 h; 0.49% of 400,000 active; AID 651635; Potency, µM (series often up to 56.7 µM), usual class: cytotoxic; also: nearly all actives have a fitted effect of over 40% in size
# HT1080NT lethal – kills 2HG-producing HT-1080-NT fibrosarcoma cells. HT-1080-NT fibrosarcoma viability, CellTiter-Glo ATP luminescence, 48 h. Potency, µM (series often up to 46.1 µM), for inactives: at the highest dose activity, negative = less viability, usual class: cytotoxic. 1.6% of 360,000 active;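 also: NT is the 2HG producing partner of a matched IDH1 knockdown line; 0% = DMSO-treated cells and -100% = media-only wells without cells; nearly all actives have a fitted effect of over 55% in size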
#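 Toxicity toward the 2HG-producing NT line was scored as %Activity, normalised to DMSO and no-cell wells, from CellTiter-Glo luminescence after 48 hours' treatment.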
# ATXN2 expr inh – reduces ATXN2 reporter expression in HEK-293 cells; HEK-293 ATXN2-luciferase reporter, luminescence, 24 h; Potency, µM (doses to about 57 µM), for the others: at the top dose activity change, negative = inhibition, actives largely listed as inhibitors; 0.72% of 360,000 active; also: % is scaled to controls: 0 for no effect and ±100 for the full control effect; nearly all actives have a fitted effect of over 55% in size
#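 qHTS (up to 57 uM final) was run with 24 h compound exposure of reporter cells at 37 °C. Each well was multiplexed: SteadyGlo luminescence measured ATXN2-luciferase expression after a fluorogenic Gly-Phe-AFC viability readout (25 uM final).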
# An asterisk follows results filed as active; i = inactive; ? = inconclusive; . = no result given; [ ] = dose if it differs, or a comment. Calls follow the shape of the dose curve; as a rule, active = well fitted curve in the direction sought with a large enough effect; inconclusive = small, poorly fitted or top-dose-only effect, or another doubt; inactive = no such curve, though single readings can be large; an effect the other way counts as inactive or inconclusive. Potency is read from the fitted curve at half-maximal effect.
SMILES,KB-V1 MDR tox,HT1080 IDH1KD tx,KB-3-1 tox,ATXN viability,HT1080NT lethal,ATXN2 expr inh
COC(=O)[C@]12CCC(C)(C)C[C@@H]1[C@@H]1C(=O)C=C3[C@@]4(C)C=C(C#N)C(=O)C(C)(C)[C@@H]4CC[C@@]3(C)[C@]1(C)CC2,.,.,.,2.5µM*,.,1.7µM*
Cc1noc(C)c1CSCC(=O)Nc1cc(C(F)(F)F)ccc1N1CCOCC1,3.7µM*,-1%,i,i,-3%,4%
O=C(Nc1ccccc1-c1nnc(SCc2ccc(Cl)cc2)o1)c1ccccc1,?,-6%,i,i,-2%,-2%
CC(C)Oc1ccc(C(=O)Nc2c(C(=O)Nc3cccc(F)c3)oc3ccccc23)cc1,i,.,i,i,.,10%
CCN1CCN(CCNC(=O)c2ccc(/C=C3/Sc4ccccc4N(Cc4ccccc4C)C3=O)cc2)CC1,i,21µM*,?,?,15µM*,?
COc1cccc(CNC(=S)Nc2ccc3c(c2)c(=O)n(C)n3Cc2ccc(F)cc2)c1,i,0%,i,i,?,-19%
Cc1ccc(C)c(NC(=O)c2ccccc2NS(=O)(=O)c2cc([N+](=O)[O-])ccc2C)c1,i,13µM*,21µM*,i,10µM*,?
NC(=S)N/N=C\c1ccc(-c2cccc(Cl)c2Cl)o1,1.3µM*,-14%,5.8µM*,i,-29%,57%
O=C(COc1ccccc1)Nc1ccc2[nH]c(=O)[nH]c2c1,i,-2%,i,i,14%,-11%
CC(=O)NC1CCCc2c1cnn2-c1ccc(C(C)(C)C)cc1 (centres undefined),i,-3%,i,i,-1%,-12%
COc1ccc(Cl)cc1NC(=O)CN(C)C(=O)CN1C(=O)NC(C)(c2ccc3ccccc3c2)C1=O (centres undefined),?,?,10µM*,i,?,-9%
CC1=CC(=O)O[C@@H]1[C@@]1(C)C[C@H]2OC(=O)C[C@H]3[C@@H](C)C(=O)C(O)=C1[C@@]23CO,i,8%,i,i,4%,6%
CN(CC(=O)NCc1cccs1)S(=O)(=O)c1cccc2nsnc12,21µM*,0%,i,i,-1%,4%
CC(CNC(=O)C1CCN(C(=O)c2cc3sccc3n2C)CC1)c1ccccc1 (centres undefined),i,.,i,.,.,.
Cc1ccc(C2Nc3ccc4ccccc4c3C3=C2C(=O)CC(C)(C)C3)o1 (centres undefined),10µM*,?,i,i,-18%,11%
COc1cc(/C=N/NC(=O)CCN2CCCCC2)ccc1O,i,0%,i,?,2%,-11%
C#CCOCCOCCOCCNc1nc(N2CCN(C(=O)CCCCCCCCCCNC(=O)Cn3cc(C[C@@H](C)O)nn3)CC2)nc(N2CCN(C(=O)CCCCCCCCCCNC(=O)[C@@H]([C@H](C)O)n3cc(C)nn3)CC2)n1,i,21µM*,?,?,18µM*,?
CCOc1ccc(Nc2c3ccccc3nc3ccccc23)cc1,?,12µM*,5.2µM*,?,16µM*,11µM*
CN[C@@H]1CN(c2ccc3c(=O)c(C(=O)O)cn(-c4nccs4)c3n2)C[C@@H]1OC,.,.,.,.,.,11µM*
O=C(/C=C/c1ccc([N+](=O)[O-])cc1)Nc1ncc([N+](=O)[O-])s1,8.2µM*,?,?,?,?,.
CC(C)(C)c1nnc(NS(=O)(=O)c2ccc(N)cc2)s1,.,.,.,i,.,0%
CCCC(C(=O)NC1CCCC1)N(CC1CCCO1)C(=O)c1snc(C(N)=O)c1N (centres undefined),4.1µM*,-5%,i,i,-4%,-8%
c1ccc(Nc2c(-c3c[nH]c4ccccc34)nc3ccccn23)cc1,i,.,i,i,.,48%
CC1CN(c2nc3c(c(=O)n(Cc4ccc(Cl)c(Cl)c4)c(=O)n3C)n2C)CC(C)O1 (centres undefined),5.2µM*,-16%,?,i,-7%,-18%
CCn1cc(C(=O)NCc2ccco2)c(=O)c2cc(S(=O)(=O)N3CC(C)CC(C)C3)ccc21 (centres undefined),?,5.8µM*,5.8µM*,i,4.1µM*,?
SMILES,KB-V1 MDR tox,HT1080 IDH1KD tx,KB-3-1 tox,ATXN viability,HT1080NT lethal,ATXN2 expr inh
C=CCn1c(CNc2ccc(C)cc2)nnc1SCC(=O)N/N=C/c1ccc(O)cc1O,i,-16%[9.24 µM],i,i,?,20µM*
COc1ccc(-c2noc(CSc3nnc(Cc4ccccc4)n3-c3ccc(Cl)cc3)n2)cc1,12µM*,?,i,?,?,-3%
CCCc1cc(=O)[nH]c(SCC(=O)Nc2cc(S(=O)(=O)N3CCOCC3)ccc2N(CC)CC)n1,i,1%,i,i,2%,-15%
Cc1ccc2c(c1)-c1nc(-c3ccc(Cl)cc3)cc(-c3coc4ccccc4c3=O)c1CO2,i,.,i,i,.,7%
O=C1Nc2ccccc2/C1=C\C(=O)c1ccccc1,i,?,i,?,18µM*,?
C=CCOc1cccn2c(N(C=O)Cc3ccccc3)c(CC)nc12,i,2%,i,i,8%,3%
Cc1cc(C(=O)COc2ccccc2C(N)=O)c(C)n1C,?,4%,i,i,5%,8%
COc1cc(C(C)C)c(Oc2cnc(NC(CO)CO)nc2N)cc1I,.,.,.,.,.,24µM*
C=CCN(CC=C)Cc1cc(=O)oc2ccc3ccccc3c12,i,?,?,?,?,-19%
Cc1ccccc1-c1nc2cc(N)ccc2o1,?,0%,i,i,0%,60%
CN1CCN(C(=O)c2ccc3c(c2)N(Cc2c(F)cccc2Cl)C(=O)c2ccccc2S3)CC1,i,.,i,i,.,-30%
COc1cccc(C2CC(c3c(-c4ccccc4)c4cc(Cl)ccc4[nH]c3=O)=NN2S(C)(=O)=O)c1OC (centres undefined),?,18µM*,?,i,?,?
Clc1ccc2c(c1)[C@H]1OCC[C@H]1[C@@H](c1ccco1)N2,i,-8%,i,i,-4%,45%
CCOC(=O)[C@]12CCCC=C1N(Cc1ccc(Cl)cc1Cl)C(=O)[C@H](CC(=O)NCCc1ccccc1OC)C2,?,?,?,?,?,0%
Cc1cc(NC(=O)c2cnc3c(-c4ccccc4)c(C)nn3c2C)ccc1Br,i,.,i,.,.,.
O=C(c1cccc(S(=O)(=O)N2CCCCC2)c1)N1CCCCC1,15µM*,6%,i,i,5%,5%
CC[n+]1ccnc2ccccc21,?,.,i,.,.,.
CCOC(=O)c1c(NS(=O)(=O)c2ccc(Br)cc2)sc2c1CCC2,i,3%,i,i,-1%,3%
CCC(=O)NC(c1cccs1)c1cc(Cl)c2cccnc2c1O (centres undefined),i,?,i,i,?,.
